# Screening data as filed in PubChem BioAssay.
# Most compounds without a hit are left out; they make up all but 0.99% or so of the library.
# BLM helicase inh: inhibitors of human Bloom syndrome helicase BLM; P54132; recombinant BLM DNA unwinding, fluorescence dequenching; Potency, µM (highest dose often 56.1 µM), without a hit: at the top dose activity change, negative = inhibition, hits mostly inhibitors; 350,000 tested, 0.2% active; AID 2528;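 note: plate controls were vehicle for no effect and no enzyme for full effect; nearly all actives have a fitted effect of over 35% in size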
# L3MBTL1 inh: L3MBTL1 (human) inhibition; Q9Y468; AlphaScreen L3MBTL1–H3K9me1 peptide binding; Potency, µM (top dose mostly 57.1 µM), for the others: top-dose activity, negative = inhibition, actives largely listed as inhibitors; 230,000 tested, 0.66% active; note: nearly all actives have a fitted effect of over 60% in size
#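 Displacement of a biotinylated histone H3(1-15) peptide monomethylated at Lys9 (75 nM) from L3MBTL1 (50 nM) was measured by AlphaScreen after a 30 min room-temperature compound incubation; cefsulodin titration served as intraplate control.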
# FEN1 inh: human FEN1 inhibition; P39748; Recombinant FEN1 flap cleavage, fluorescence, 15 min; Potency, µM (highest dose often 114 µM), inactives show top-dose activity change, negative = inhibition, hits mostly inhibitors; 390,000 tested, 0.35% active; note: nearly all actives have a fitted effect of over 65% in size
#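 In this screen, 50 nM flap DNA substrate was added to 10 nM FEN1 pretreated with compound for 15 min at room temperature; cleavage was followed with reads at 0 and 15 min, and Hill fitting gave concentration–response parameters.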
# WRN inhibitor: WRN helicase (human) inhibition; WRN helicase unwinding, fluorescent forked duplex, kinetic; Potency, µM (doses to about 114 µM), for inactives: top-dose activity change, negative = inhibition, usual class: inhibitors; 360,000 tested, 0.46% active; AID 651768; note: nearly all actives have a fitted effect of over 55% in size
#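 WRN at 20 nM final was preincubated with compound for 15 min at room temperature; reaction started with 100 nM forked duplex oligonucleotide carrying fluorophore and quencher plus 2 mM ATP (final). Unwinding followed kinetically by red fluorescence (ex 525/em 598 nm).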
# RECQ1 helicase: inhibitors of human RECQ1 DNA helicase. P46063. RECQ1 DNA unwinding, red fluorescence kinetic read. Potency, µM (titrated, usually from 57.3 µM), for the others: at the top dose activity, negative = inhibition, usual class: inhibitors. 240,000 tested, 0.54% active;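 note: plate controls were vehicle for no effect and no enzyme for full effect; nearly all actives have a fitted effect of over 30% in size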
# Target sequence (P46063 whole entry, looked up): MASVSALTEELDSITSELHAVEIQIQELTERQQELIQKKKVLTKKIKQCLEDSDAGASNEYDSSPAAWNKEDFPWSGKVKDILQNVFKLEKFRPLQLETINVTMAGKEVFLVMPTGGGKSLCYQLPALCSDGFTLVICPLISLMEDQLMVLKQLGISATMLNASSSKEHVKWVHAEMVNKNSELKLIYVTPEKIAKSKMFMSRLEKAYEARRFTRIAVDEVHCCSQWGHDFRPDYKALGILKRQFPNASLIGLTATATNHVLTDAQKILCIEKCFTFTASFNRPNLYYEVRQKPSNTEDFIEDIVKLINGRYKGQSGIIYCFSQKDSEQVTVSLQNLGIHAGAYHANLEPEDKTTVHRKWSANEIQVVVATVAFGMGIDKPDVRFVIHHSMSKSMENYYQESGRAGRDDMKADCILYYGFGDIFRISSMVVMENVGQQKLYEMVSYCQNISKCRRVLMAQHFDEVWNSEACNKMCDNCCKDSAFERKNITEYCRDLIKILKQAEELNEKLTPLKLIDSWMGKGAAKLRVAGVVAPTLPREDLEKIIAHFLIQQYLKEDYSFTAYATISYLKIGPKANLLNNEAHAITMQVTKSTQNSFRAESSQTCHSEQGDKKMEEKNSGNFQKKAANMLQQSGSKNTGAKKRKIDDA
#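 50 nM RECQ1T1 preincubated 15 min with compound in Tris pH 8.0 buffer with MgCl2, DTT, Tween-20 and 2.5 ug/ml poly(dI-dC); started with 200 nM TAMRA/BHQ-2 forked duplex and 2 mM ATP. Unwinding read as fluorescence (525/598 nm), two reads 2 h apart.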
# * = called active by the depositor; i = inactive; ? = inconclusive; nt = no result shown; ! = not active in a repeat; [ ] = dose if it differs, or a comment. Calls come from the whole dose curve; as a rule, active = well fitted curve in the direction sought with a large enough effect; inconclusive = small, poorly fitted or top-dose-only effect, or another doubt; inactive = no such curve, though single readings can be large; an effect the other way counts as inactive or inconclusive. Unless noted, % is set by controls: 0 for no effect and ±100 for the full control effect; potency is the fitted concentration of half-maximal effect.
SMILES,BLM helicase inh,L3MBTL1 inh,FEN1 inh,WRN inhibitor,RECQ1 helicase
CCNC(=S)NNC(=O)c1ccccn1,-6.0%,3.55µM*,2.1%,-4.8%,-0.3%
Cc1ccc2oc(=O)c3cc(C(=O)NCCCN4CCN(C)CC4)sc3c2c1,142.6%,nt,?,25.2%,nt
N#CC(C#N)=C1C=CC=CN1/C(=C\c1ccco1)C(=O)c1ccc(Cl)cc1,-12.2%,-7.9%,-13.6%,22.4µM*,-2.2%
CCC(=O)NC(c1cccs1)c1cc([N+](=O)[O-])c2cccnc2c1O (centres undefined),-16.3%,10µM*,-15.2%,-30.3%,-3.5%
O=C(COc1ccccc1)NN1C(=O)CSC1=S,-3.8%,3.4%,-0.4%,-4.0%,-22.8%
COCCCNc1nc(N)c([N+](=O)[O-])c(Nc2cc(OC)ccc2OC)n1,-11.9%,-2.9%,-2.9%,-4.2%,i
Cc1cc2c(N)cccc2nn1,5.62µM*,nt,?,?,-3.4%
Nc1c(N=Nc2ccc(-c3ccc(N=Nc4cc(S(=O)(=O)O)c5ccccc5c4N)cc3)cc2)cc(S(=O)(=O)O)c2ccccc12,3.98µM*,nt,nt,nt,10µM*
COCCNC(=O)Cn1c(=O)n(CCCCCC(=O)NCc2ccc3c(c2)OCO3)c(=O)c2sccc21,-0.7%,9.4%,-6.8%,nt,-10.7%
O=C(O)C1Nc2c(C(=O)N3CCOCC3)cccc2C2C=CCC12 (centres undefined),-2.0%,3.55µM*,?,56.2µM*,-16.9%
CCN1CCCC1CNC(=O)c1ccc2c(c1)NC(=O)/C(=C\c1ccccc1Cl)S2 (centres undefined),nt,nt,nt,21.4%,nt
COc1ccc(-c2ccc3oc(-c4ccsc4)cc(=O)c3c2)cc1F,nt,3.6%,3.8%,5.7%,nt
COc1ccc(CCN2C(=O)/C(=C\c3ccco3)SC2=S)cc1OC,-26.7%,17.8µM*,-6.8%,0.9%,-7.8%
COc1cc2c(NC3CCN(C)CC3)nc(N3CCCN(C)CC3)nc2cc1OCCOCCN(C)C,nt,nt,28.2µM*,nt,nt
NS(=O)(=O)c1ccc(N/N=C/c2ccc(O)cc2O)c([N+](=O)[O-])c1,-23.7%,-20.2%,-24.3%,?,-27.4%
CC1=NN(c2nc3ccccc3[nH]2)C(=O)/C1=C/N(C)C,-2.6%,nt,7.1%,2.1%,-6.0%
COc1cc(OC)c2c(O)c3c(c(-c4c5c(c(O)c6c(OC)cc(OC)cc46)CO[C@@H](C)[C@H]5O)c2c1)[C@H](O)[C@H](C)OC3,?,?,?,50.1µM*,25.1µM*
O=C(COC(=O)CNC(=O)C1CCCCC1)Nc1ccccc1Cl,nt,4.7%,3.8%,nt,nt
CN(C)c1ccc(/C=C/c2cc[n+](C)cc2)cc1,-6.8%,nt,?,79.4µM*,12.0%
N#C/C(=C\c1ccc(-c2ccc(C(=O)O)cc2)o1)C(=O)Nc1ccc(F)cc1,-15.1%,?,44.7µM*,56.2µM*,nt
N#CC1(C#N)C(c2ccccc2)OC23CCCCC2C1(C#N)C(=N)O3 (centres undefined),-5.3%,-1.3%,-7.2%,?,12.6µM*
Cc1ccc(C(=O)CNc2cc(C)ccc2C)cc1,3.1%,-5.4%[2.29 µM],-15.8%,-4.3%,nt
Cc1ccn2cc(-c3ccc(O)c(O)c3)nc2c1,-19.2%,nt,-17.3%,44.7µM*,nt
O=C(N/N=C/c1cc(Cl)cc(Cl)c1O)c1ccncc1,-0.9%,28.2µM*,-4.8%,-0.5%,-1.0%
O=C(NCCn1cc(SCc2ccccc2)c2ccccc21)c1cccs1,-13.6%,nt,89.1µM*,nt,nt
SMILES,BLM helicase inh,L3MBTL1 inh,FEN1 inh,WRN inhibitor,RECQ1 helicase
O=C1Nc2cc3c(cc2C1=O)sc1ccccc13,-15.8%,?,?,44.7µM*,-6.8%
CC1=C/C(=N\Nc2ccccc2[N+](=O)[O-])CC(C)(C)C1,-6.8%,14.1µM*,-15.7%,-9.7%,-4.4%
C[n+]1c(/C=C/c2ccc(O)cc2)ccc2ccccc21,0.1%,nt,?,-21.6%,nt
O=c1c2cc3c(cc2nc2sc(Nc4cccc([N+](=O)[O-])c4)nn12)OCO3,0.0%,nt,-4.7%,nt,nt
CCN(CC)S(=O)(=O)c1ccc2[nH]c(=O)cc(C(=O)NCC(c3ccco3)N3CCCC3)c2c1 (centres undefined),nt,1.2%,9.6%,0.8%,nt
Cc1cc(S(=O)(=O)N2CCOCC2)ccc1OCC(=O)N1CCC(C)CC1,-3.8%,nt,9.7%,-2.1%[57.1 µM],nt
COc1ccc(/C=C2/SC(=S)N(Cc3ccccc3)C2=O)cc1O,-11.8%,nt,-16.9%,-6.3%,nt
C=CCn1c2ccccc2c(=O)c2cc(C#CC[C@@H](C)O)ccc21,nt,35.8%,-21.6%,-7.1%,nt
Cc1cc(-c2ccc(N=Nc3ccc4c(S(=O)(=O)O)cc(S(=O)(=O)O)c(N)c4c3O)c(C)c2)ccc1N=Nc1ccc2c(S(=O)(=O)O)cc(S(=O)(=O)O)c(N)c2c1O,11.2µM*!,nt,nt,nt,8.91µM*
COc1ccc(NC(=O)CN(C)C(=O)c2cccc(-n3cccc3)c2)cc1,nt,10µM*,-12.1%,44.7µM*,nt
COc1cccc(NC(=O)CSc2cc(C)c3ccccc3n2)c1,-9.0%,nt,8.4%,nt,nt
O=C(Oc1c(Cl)cc(Cl)c2cccnc12)N1CCOCC1,-1.4%,nt,-6.5%,2.3%,i
Oc1ccc(/C=N/NC(=S)NCCN2CCOCC2)c(O)c1,-3.0%,22.4µM*,-4.5%,-6.1%,-10.2%
N#C/C(=C\c1ccc(-c2ccccc2C(=O)O)o1)c1nc2ccccc2[nH]1,-12.3%,nt,?,56.2µM*,nt
CC1=NN(c2ccc(C(=O)OC(C)C)cc2)C(=O)/C1=C\C=C\c1ccco1,-11.8%,6.31µM*,-9.2%,-4.0%,5.7%
O=C(O)CCC(=O)N1CCc2cc(S(=O)(=O)NCc3ccc(F)cc3)ccc21,-3.0%,nt,14.7%,nt,nt
C#Cc1ccc([C@H]2C=C(C(=O)OCC=C)O[C@@H](OCC)[C@@H]2CCCO)cc1,-11.4%,7.3%,-6.4%,-0.1%,22.4µM*
COc1cccc(/C=N\NC(=O)c2ccc(Cn3cc(Br)c([N+](=O)[O-])n3)o2)c1O,31.6µM*,-7.7%,-12.9%,-18.0%,6.3%
CCNC(=O)C1(C)CCN(Cc2cccc(Oc3ccccc3)c2)C1 (centres undefined),nt,nt,nt,-3.5%,nt
CC1=NN(c2ccccc2)C(=O)/C1=C\C=C\c1ccccc1,-8.1%,-8.5%,?,-14.4%[11.6 µM],-2.9%
CN(C)c1nc(=NCc2cccs2)ss1,nt,nt,-5.5%,22.4µM*,nt
O=C(/C=C/c1ccc(Cl)cc1)N(Cc1cccs1)C1CCS(=O)(=O)C1 (centres undefined),-9.0%,39.2%,-24.5%,4.4%,i
CCOC(=O)/C(C#N)=C/c1cccn1-c1ccc(Cl)cc1,-4.8%,-0.8%,8.0%,-3.5%,-17.3%
O=C(CCN1C(=O)/C(=C\c2ccco2)SC1=S)Nc1ccc(C(=O)O)c(O)c1,-8.0%,nt,17.8µM*,50.1µM*,nt
COc1ccc(C(=O)c2ccc(C)cc2)c(OC)c1OC,nt,nt,0.8%,-22.0%,nt
